Experimental data: PubChem BioAssay AID504613 (National Center for Advancing Translational Sciences (NCATS), 2011)
Activity calls are given as the source filed them.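 How the source made its calls: active means clear growth inhibition over 72 hours in leukemia cell lines carrying a fused MLL gene, giving a fitted IC50; inactive means the rest.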

Assay: Confirmation of Inhibitors Targeting the Menin-MLL Interaction in MLL Related Leukemias: Confirmation in an MLL leukemia cell growth assay
Details: MV4-11 MLL-AF4 leukemia growth, MTT absorbance, 72 h; series mostly up to 50 µM
Description: qHTS Assay for Inhibitors Targeting the Menin-MLL Interaction in MLL Related Leukemias NIH Chemical Genomics Center [NCGC] NIH Molecular Libraries Probe Centers Network [MLPCN] MLPCN Grant: MH084875-01A1 Assay Submitter (PI): Jolanta Grembecka, Tomasz Cierpicki, University of Virginia Translocations of the MLL (Mixed Lineage Leukemia) gene are frequently found in human leukemias affecting both children and adults. Fusion of MLL to one of more than 60 genes results in generation of oncogenic proteins upregulating Hox genes, which are vital to blood cell development. Patients harboring fusion of the MLL gene suffer from aggressive leukemias and respond poorly to available therapies. All of the oncogenic fusion proteins have a preserved N-terminal fragment of MLL that has been identified to interact with menin. It has been recently discovered that association with menin is critical to the leukemogenic activity of the MLL fusion oncoproteins. […] We have developed and optimized a fluorescence polarization-based assay for the identification of Menin-MLL inhibitors. […]
Inhibition of cell proliferation in the MLL leukemia cells: MV4-11 (MLL-AF4), ML-2 (MLL-AF6) KOPN-8 (MLL-ENL) induced by compound measured after 72h treatment, as detected by the MTT cell viability assay. […] Plates were read for absorbance at 570 nm using a PHERAstar BMG microplate reader. […]
In the case of `N#Cc1ccc(OCCCN2CCC(C(O)c3ccccc3)CC2)cc1` (configuration not stated), the IC50 is reported as “inactive”.
With `N#Cc1ccc(OCCCN2CCC(C(O)(c3ccccc3)C3CCCC3)CC2)cc1` (configuration not stated) the IC50 was 12.8 µM (active).
